S-ASM inh = inhibitors of human secretory acid sphingomyelinase; placental ASM, HMU-PC fluorogenic substrate, 60 min; Potency, µM (highest dose often 57.5 µM), without a hit: top-dose activity change, negative = inhibition, hits mostly inhibitors; hit rate 0.006% among 340,000
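Human placenta-derived ASM preincubated with compound 10 min at room temperature, then reacted with 9 uM (final) fluorogenic HMU-PC substrate for 60 min at 37 C. Stop solution raises pH to 10; fluorescence read at Ex 386/Em 447 nm.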
Tb PFK block = T. brucei PFK enzyme inhibition. T. brucei PFK, ADP-Glo luminescence. Potency, µM (top dose mostly 57.5 µM), for inactives: at the top dose activity, negative = inhibition, most hits filed as inhibitors. hit rate 0.17% among 330,000. AID 485367;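 further: 0% = uninhibited 1x PFK enzyme wells and -100% = no-enzyme wells; nearly all actives have a fitted effect of over 60% in size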
Target sequence (O15648 whole entry, looked up): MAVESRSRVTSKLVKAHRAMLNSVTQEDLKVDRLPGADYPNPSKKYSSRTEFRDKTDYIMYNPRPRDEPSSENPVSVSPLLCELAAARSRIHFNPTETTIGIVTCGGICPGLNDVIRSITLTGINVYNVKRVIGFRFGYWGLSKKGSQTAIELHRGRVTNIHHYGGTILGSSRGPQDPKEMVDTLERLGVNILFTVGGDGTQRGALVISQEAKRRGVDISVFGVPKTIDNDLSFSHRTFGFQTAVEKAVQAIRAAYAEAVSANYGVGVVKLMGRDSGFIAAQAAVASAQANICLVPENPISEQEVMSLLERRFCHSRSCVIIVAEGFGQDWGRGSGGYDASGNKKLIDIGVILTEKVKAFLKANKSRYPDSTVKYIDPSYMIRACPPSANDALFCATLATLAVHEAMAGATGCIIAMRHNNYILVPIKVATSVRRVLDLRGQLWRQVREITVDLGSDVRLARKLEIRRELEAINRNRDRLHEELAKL
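Compounds were pin-transferred as a titration series up to 57 uM into substrate buffer (0.5 mM F6P, 0.1 mM ATP, pH 8.0), then 1.25 nM PFK was added and reactions ran 45 min before ADP-Glo detection.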
VDR inhibitor = inhibitors of human vitamin D receptor; VDR-SRC2-3 peptide fluorescence polarization, 2 h; P11473; hit rate 0.93% among 400,000; Potency, µM, for inactives: max response, negative = inhibition, actives largely listed as inhibitors; further: on the % scale 0 is the no-effect control and ±100 the full control effect
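VDR–SRC2-3 interaction, FP format. Cmpds 23 nl via pintool, brief spin, 2 h ambient incubation.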
PLK1 PBD block = blocks phosphopeptide binding to human PLK1 polo-box domain | P53350 | Plk1 PBD binding of FITC phosphopeptide, fluorescence polarization | AID 720504 | hit rate 2.8% among 360,000 | Potency, µM, inactives show max response, negative = inhibition, most hits filed as inhibitors; further: series mostly up to about 57 µM; on the % scale 0 is the no-effect control and ±100 the full control effect; nearly all actives have a fitted effect of over 65% in size
Pin1 inh = blocks the human prolyl isomerase Pin1 | hit rate 0.009% among 390,000 | Potency, µM (titrated, usually from 115 µM), for the others: top-dose activity, negative = inhibition, most hits filed as inhibitors | Q13526 | Pin1 FP peptide displacement, HiFluor488, 10 min; active means well fitted inhibition curve with a large enough effect in the polarisation, with a control signal flat, not every such curve was filed as active; inconclusive means small, poorly fitted or top-dose-only effect, or effect the other way, or a change in a side signal; inactive means no such curve, though single readings can be large or run the other way; the % refers to the polarisation; further: on the % scale 0 is the no-effect control and ±100 the full control effect
Target sequence (Q13526 whole entry, looked up): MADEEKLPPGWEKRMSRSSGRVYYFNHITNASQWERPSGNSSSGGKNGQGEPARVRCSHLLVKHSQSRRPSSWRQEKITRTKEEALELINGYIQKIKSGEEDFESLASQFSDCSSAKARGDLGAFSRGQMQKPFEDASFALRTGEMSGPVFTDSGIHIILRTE
TDP1 block = inhibitors of human tyrosyl-DNA phosphodiesterase TDP1 | AID 485290 | Q9NUW8 | hit rate 0.28% among 350,000 | Potency, µM (top dose mostly 130 µM), for inactives: at the highest dose activity change, negative = inhibition, actives largely listed as inhibitors | recombinant TDP1, AlphaScreen DNA substrate cleavage; further: on the % scale 0 is the no-effect control and ±100 the full control effect; nearly all actives have a fitted effect of over 40% in size
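Steps: enzyme plus compound, 15 min RT; add biotin/phosphotyrosine-FITC oligonucleotide (15 nM final), react 5 min; add donor/acceptor beads (10 ug/ml final), 10 min; read AlphaScreen. Tdp1 at 1 nM final.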
Starred values were filed as active, the others as inactive; i = inactive; ? = inconclusive; · = no result shown; [ ] = remark or other dose. This is a sample that favours compounds with a hit; in the whole collection about 3.1% have one here. Unless noted, the call rests on the fitted dose curve; in most records, active means well fitted curve in the direction sought with a large enough effect; inconclusive means small, poorly fitted or top-dose-only effect, or another doubt; inactive means no such curve, though single readings can be large; an effect the other way counts as inactive or inconclusive. Potency means the concentration at half of the fitted maximal effect.

SMILES	S-ASM inh	Tb PFK block	VDR inhibitor	PLK1 PBD block	Pin1 inh	TDP1 block
COc1ccc(Cl)cc1C(=O)C1CCCN(Cc2cnc(N3CCOCC3)s2)C1 (stereo unspecified)	2%	-2%	?	13µM*	-3%	5%
Cc1ccc(C(=O)O)cc1-n1c(C)cc(C=O)c1C	1%	-6%	1%	-9%	-2%	18µM*
COC(=O)c1c[nH]c(=O)c2ccccc12	31%	-3%	?	15µM*	-6%	6%
C/C(=N\NC(=O)c1ccccc1O)c1ccc(NC(=O)Cc2ccccc2)cc1	·	0%	-6%	-19%	20%	56µM*
CC(/C=N/NC(=O)c1ccc(CN2c3cccc4cccc(c34)S2(=O)=O)cc1)c1ccccc1 (stereo unspecified)	31%	-4%	-15%	?	14%	3%
COc1cccc(NC(=O)Cc2cccs2)c1	4%	0%	-7%	-9%	6%	2%
Cc1ccc(-c2cn3nc(N4CCCC(C(=O)NCc5ccc(F)cc5)C4)sc3n2)cc1 (stereo unspecified)	·	·	12%	·	15%	6%
Cc1ccc(-c2cc(NC(=O)C(C)Oc3ccc(C)c(C)c3)on2)cc1 (stereo unspecified)	·	·	12%	·	24%	2%
CCCCCOC(=O)c1[nH]c2c(c1C)C(=O)C(C(=O)OC)C(C)C2 (stereo unspecified)	-8%	2%	?	3µM*	7%	4%
Cc1cccn2c(=O)c(/C=C(\C#N)c3nc4ccccc4s3)c(Oc3ccc(Br)cc3)nc12	·	·	79µM*	·	?	-5%
N#Cc1c(SCc2c(Cl)cccc2Cl)nc(N)[nH]c1=S	-11%	0%	?	30µM*	-18%	4%
Cc1ccccc1CNC(=O)Nc1ccc2c(c1)N(C)C(=O)c1ccccc1S2	·	·	-2%	·	0%	9%
CC(=O)Nc1ccc(S[C@@H](CCN2CC[C@H](O)CCC2=O)c2ccccc2)cc1	0%	0%	-15%	13µM*	-2%	6%
Cc1ccc(NC(=O)CCC(=O)c2ccc(F)cc2)cc1Cl	-1%	2%	5%	-6%	0%	4%
CCN(C(=O)Cn1nc(Cc2cccnc2)c2ccccc2c1=O)c1cc(C)ccc1C	·	·	-2%	·	2%	12%
COCCN1CSC(=S)N(Cc2ccco2)C1	-1%	1%	89µM*	17µM*	?	0%
N#Cc1nc(NCC(F)F)c2ncn(-c3cc(F)cc(F)c3)c2n1	·	·	·	·	?	-1%
O=C1c2ccccc2C(=O)N1C1C=CC=CC=C1	·	·	·	30µM*	·	·
O=C1c2ccccc2C(=O)N1c1cccc2ccncc12	·	·	·	·	5%	2%
Cc1cc(SCC(=O)Nc2ccc(Cl)cc2)nc2ccccc12	·	·	?	·	37%	·
COC(=O)c1ccc(NC(=S)NNC(=O)CC(C)C)cc1	4%	?	-20%	27µM*	-14%	-1%
Cc1ccc(OCc2nc(-c3ccc(C(=O)N4CCN(c5cccc(C(F)(F)F)c5)CC4)cc3)oc2C)cc1	·	·	2%	·	-2%	6%
NC(=O)Cn1c(=O)n(CCCCCC(=O)NCc2ccccc2Cl)c(=O)c2sccc21	·	·	-6%	·	36%	1%
CCCCC(=O)Nc1cc(NC(=O)CC)ccc1Cl	3%	-2%	-12%	-2%	-12%	1%
O=C(Nc1ccc(N2CCOCC2)c2nonc12)C1CCCC1	-6%	-1%	-22%	19µM*	2%	6%
SMILES	S-ASM inh	Tb PFK block	VDR inhibitor	PLK1 PBD block	Pin1 inh	TDP1 block
CC(=O)Nc1ccc(C(=O)OCC(=O)N(c2ccccc2)C2CCCCC2)cc1	-10%	0%	-2%	-2%	3%	0%
COc1ccccc1NC(=O)CSc1ncc(CO)n1Cc1ccc(F)cc1	2%	1%	?	9.5µM*	0%	4%
Cc1cc(Cl)n2c(nc3ccccc32)c1C#N	107%	-3%	40µM*	?	9%	-3%
CCOc1ccc(CNC(=O)CCCn2c(=O)c3cccn3c3ccc(F)cc32)cc1	·	·	5%	·	-4%	1%
CC(C)(C)c1ccc(CS(=O)(=O)CC(O)CN2CCCC2=O)cc1 (stereo unspecified)	2%	1%	-17%	34µM*	-2%	·
CCOC(=O)c1c(NC(=O)/C=C/C(=O)O)sc(C)c1-c1ccc(C(C)(C)C)cc1	26%	-6%	20µM*	21µM*	·	10%
CCN(CC)C(=O)Cn1c(=O)n(-c2ccc(Cl)cc2)c(=O)c2c3c(sc21)CCCCC3	·	·	-12%	·	-1%	1%
CCN1CCN(C(c2cccc(OC)c2OC)c2nnnn2Cc2ccco2)CC1 (stereo unspecified)	4%	1%	-6%	27µM*	-2%	2%
COc1cc(C(=O)Nc2nnc(CC(C)(C)C)s2)cc(OC)c1OC	·	·	8%	·	16%	·
O=C(O)c1ccc(N=c2oc3cc(O)ccc3cc2C(=O)NCc2ccccc2)cc1	i	-8%	-6%	?	?	0%
CC1CC(C)CN(C(=O)Nc2ccc(Br)cc2)C1 (stereo unspecified)	1%	1%	-12%	30µM*	2%	5%
C=C[C@@H]1[C@@H](C)[C@H](C)C(=O)C([C@H](O)C(C)C)[C@@H]1C (stereo partly specified)	·	·	0%	·	6%	4%
COCCn1c(=O)c2ccccc2c2ccccc2c1=O	-2%	-1%	1%	6%	-9%	2%
CSc1ncc(C(=O)N2CCN(c3cccc(C(F)(F)F)c3)CC2)c(C)n1	·	·	9%	·	1%	4%
O=C(COC(=O)COc1ccccc1)NCc1ccco1	1%	2%	-21%	1%	6%	0%
O=c1[nH]c2ccc(S(=O)(=O)N3CCN(S(=O)(=O)c4c(F)cccc4F)CC3)cc2[nH]c1=O	·	·	·	·	?	45µM*
NC(=O)C[C@H](NC(=O)Cc1ccc(O)cc1O)C(=O)O	·	·	-6%	·	·	4%
COc1ccc(-c2nc3ccc(NC(C)=O)cc3c(=O)n2Cc2ccccc2)cc1COc1ccc(NC(C)=O)cc1	·	·	-9%	·	?	·
CCNc1ccccc1CP(=O)(c1ccccc1)c1ccccc1O (stereo unspecified)	1%	-7%	20µM*	21µM*	?	·
CCOc1cc(-c2sc(Nc3ccccc3)n[n+]2-c2ccc(F)cc2)ccc1OC	-7%	-7%	1%	24µM*	?	·
Cc1c2cnn(CC(=O)NC(C)C)c(=O)c2c(C)n1Cc1ccccc1Cl	·	·	1%	·	3%	10%
Cc1ccc(Nc2nc(-c3sc(N)nc3C)cs2)cc1	-17%	-12%	79µM*	?	30%	16%

Source: PubChem BioAssay
